# Results filed as inconclusive are left out. Activity calls are given as the source filed them. Calls come from the whole dose curve; as a rule, active = well fitted inhibition curve with a large enough effect; inconclusive = small, poorly fitted or top-dose-only effect; inactive = flat fitted curve, though single readings scatter.
# Test system: CRL-7250
# Assay: Cytotoxic Profiling of Annotated Libraries Using Quantitative High-Throughput Screening (AID 1296008); note: nearly all actives have a fitted effect of over 60% in size
# Conditions: Five cell lines viability, CellTiter-Glo ATP luminescence, 48-72 h; max response: active compounds read low
# Summary of the method: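 Compounds were pin-transferred onto cells and incubated 48 or 72 hr at 37 degree Celsius, 95% humidity. CellTiter-Glo was added, plates sat 10 min at room temperature, then ATP-coupled luminescence was imaged as the viability read-out.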
# % is set by controls: 0 for no effect and ±100 for the full control effect.
SMILES,max response,outcome
C=C1CCC2C(C)(C(=O)O)CCCC2(C)C1CC/C(C)=C\CO (centres undefined),-2.2% (inactive),–
CN[C@H](CNC(=O)N1CCC[C@@H]([C@@H](OCCNC(=O)OC)c2cccc(Cl)c2)C1)C[C@H]1CCCOC1,-5.16% (inactive),–
COc1cc(C2Oc3c(OC)cc(/C=C/C(=O)OC4CC(O)(C(=O)O)CC(O)C4O)cc3C2CO)ccc1O (centres undefined),-7.61% (inactive),–
CC[C@@H](C)[C@H](N)C(=O)N1Cc2ccccc2C1,-11.3% (inactive),–
CC(=O)OC1CC(C(C)(C)O)OC2CCC3(C)OC4=C(C(=O)C=C5C(C)C(OC(C)=O)C6(C)C(C)OC546)C(O)C3C12C (centres undefined),–,inactive
C[C@@H]1O[C@@H](O[C@H]2[C@H](O)[C@@H](O)[C@H](OC[C@H]3O[C@@H](OC(=O)[C@]45CCC(C)(C)C[C@H]4C4=CCC6[C@@]7(C)C[C@@H](O)[C@H](O)[C@@](C)(CO)C7[C@H](O)C[C@@]6(C)[C@]4(C)CC5)[C@H](O)[C@@H](O)[C@@H]3O)O[C@@H]2CO)[C@H](O)[C@H](O)[C@H]1O (some centres undefined),–,inactive
CC1=CC(=O)C2C(C)(C)CCC[C@]2(C)[C@H]1CC[C@H](C)CC(=O)O (some centres undefined),-2.16% (inactive),–
C[C@H]1CC(=O)C2=C(C1)C(O)C(O)[C@@]1(O)[C@H]2C(=O)c2cccc(O)c2[C@@H]1O (some centres undefined),-10.1% (inactive),–
CC(=O)OC(C)(C)/C=C/C(=O)[C@](C)(O)C1[C@H](O)C[C@@]2(C)[C@@H]3CC=C4[C@@H](C[C@H](O[C@@H]5O[C@H](CO)[C@@H](O)[C@H](O)[C@H]5O)C(=O)C4(C)C)[C@]3(C)C(=O)C[C@]12C (some centres undefined),–,inactive
CC1CC(=O)[C@]2(O)C(C(=O)OCCc3ccc(O)c(O)c3)=CO[C@@H](O[C@@H]3O[C@H](CO)[C@@H](O)[C@H](O)[C@H]3O)[C@H]12 (some centres undefined),4.18% (inactive),–
COc1cc(/C=C/C(=O)OC[C@H]2O[C@@H](OC3OC=C(C(=O)O)C4C(O)CC(C)(O)C34)[C@H](O)[C@@H](O)[C@@H]2O)cc(OC)c1O (some centres undefined),-14.2% (inactive),–
CC(=O)OC[C@]12[C@@H](OC(=O)c3ccoc3)C[C@@H]3[C@@H](OC(C)=O)[C@]1(OC3(C)C)[C@@](C)(O)C[C@H](OC(=O)c1ccoc1)[C@@H]2OC(=O)c1ccoc1,-3.29% (inactive),–
CC(=O)O[C@H]1C[C@@H](O)C(C)(C)C2C[C@@H](OC(C)=O)[C@]3(C)C(CC[C@@]4(C)[C@H](c5ccoc5)OC(=O)[C@H]5O[C@]543)[C@]21C (some centres undefined),-9.34% (inactive),–
CC(=O)OC12CC(C)C(O)C1/C=C(/COC1OC(CO)C(O)C(O)C1O)CCC1C(/C=C(\C)C2=O)C1(C)C (centres undefined),-1.86% (inactive),–
C=C(CCO[C@@H]1O[C@H](CO)[C@@H](O)[C@H](O)[C@H]1O)C(=O)O,-12.8% (inactive),–
Cc1cc(C(=O)N2Cc3cnn(C)c3Nc3ccccc32)ccc1CNC(=O)N1CCN(Cc2cc(O)cc(O)c2)CC1,–,inactive
O=C(O)C1(c2ccc(-c3ccc(Cl)c(Cl)c3)c(F)c2)CC1,2.78% (inactive),–
C[C@@H]1O[C@@H](O[C@H]2[C@H](OC(=O)[C@]34CCC(C)(C)C[C@H]3C3=CCC5[C@@]6(C)C[C@@H](O)[C@@H](O)[C@@](C)(CO)C6[C@H](O)C[C@@]5(C)[C@]3(C)CC4)OC[C@H](O)[C@@H]2O)[C@H](O)[C@H](O)[C@H]1O[C@@H]1OC[C@@H](O)[C@H](O[C@H]2O[C@H](C)[C@@H](O)[C@H](O)[C@@H]2O)[C@H]1O (some centres undefined),1.4% (inactive),–
COc1cc(C(=O)OC[C@@]2(O)CO[C@@H](O[C@H]3[C@H](Oc4ccc(O)cc4)O[C@H](CO)[C@@H](O)[C@@H]3O)[C@@H]2O)cc(OC)c1O,–,inactive
COc1cc(C2Oc3c(OC)cc(CCCO)cc3C2CO)ccc1O (centres undefined),–,inactive

SMILES,max response,outcome
CC1(C)C[C@H]2C=C(C=O)[C@]3(C(=O)O)C[C@]3(C)[C@H]2C1,-0.156% (inactive),–
CC(C)=CCC[C@](C)(O[C@@H]1O[C@H](CO[C@@H]2OC[C@H](O)[C@H](O)[C@H]2O)[C@@H](O)[C@H](O)[C@H]1O)[C@H]1CC[C@]2(C)[C@@H]1[C@H](O)C[C@@H]1[C@@]3(C)CC[C@H](O[C@@H]4O[C@H](CO)[C@@H](O)[C@H](O)[C@H]4O[C@@H]4O[C@H](CO)[C@@H](O)[C@H](O)[C@H]4O)C(C)(C)[C@@H]3CC[C@]12C,–,inactive
O=C(O)CC(CCc1ccccc1)OC1OC(CO)C(O)C(O)C1O (centres undefined),-6.12% (inactive),–
CC(C)(Oc1ccc(-c2nc3cc(Cl)ccc3s2)cc1)C(=O)O,–,inactive
COc1c2c(c(C)c3c1C(=O)OC3)OC1(C)CC(O)C34OC(O)(CCC3(C)C1C2)OC4(C)C (centres undefined),–,inactive
C=C1C2(C)CC3C4(C)OC(C5OC56C4=CC(=O)OC6(C)C)C3(C)C13C(=O)OC(C)C3(O)C2=O (centres undefined),-6.5% (inactive),–
CC(=O)OC/C(=C/C(=O)O)CC[C@@H]1C(CO)=CC[C@@H]2C(C)(C)CCC[C@@]12C,1.35% (inactive),–
COc1cc(/C=C/c2ccccc2)c(C(=O)O)c(O)c1CC=C(C)C,-4.97% (inactive),–
COc1cc2c(cc1O)C(c1ccc(O)cc1)C(C)C(C)C2 (centres undefined),-22.8% (inactive),–
COc1c(O[C@@H]2O[C@H](CO)[C@@H](O)[C@H](O)[C@H]2O)c(CCC(=O)O)cc2ccoc12,-9.14% (inactive),–
C=C1[C@H](OC(C)=O)[C@H]2[C@@H](OC(=O)c3ccccc3)[C@@H](C)C[C@]2(O)[C@@H](OC(C)=O)[C@H](C)/C=C/C(C)(C)C(=O)[C@H](OC(C)=O)[C@H]1OC(C)=O,3.14% (inactive),–
CC1(C)CCC[C@@]2(C)[C@H]1[C@H](O)C=C(CO)[C@]2(O)CO,-0.0206% (inactive),–
NC(=O)[C@@H]1CC[C@H](c2ccc(OCc3ccccc3F)cc2)N1,-6.02% (inactive),–
CC1=C(CC/C(C)=C/C(=O)O)[C@@]2(C)CCCC(C)(C)C2CC1=O (some centres undefined),-7.55% (inactive),–
COc1ccc(-c2ccn(CC[C@](C)(C(=O)NO)S(C)(=O)=O)c(=O)c2)c(F)c1,2.02% (inactive),–
CC(O)CCc1ccc(O[C@@H]2O[C@H](CO)[C@@H](O)[C@H](O)[C@H]2O)cc1 (some centres undefined),0.631% (inactive),–
O=C(O)Cc1cn([C@@H]2O[C@H](CO)[C@@H](O)[C@H](O)[C@H]2O[C@@H]2O[C@H](CO)[C@@H](O)[C@H](O)[C@H]2O)c2ccccc12,-3.23% (inactive),–
C/C(=C\C(=O)C[C@@]12C(=O)O[C@]3(C)CC[C@H]1C[C@H]23)C(N)=O,-61.5% (inactive),–
C[C@@H]1C[C@@H](O)[C@@]2(CO)C(CO)=CCC[C@@H]2[C@@]12C[C@@H](c1ccoc1)OC2=O,–,inactive
